The campaign covered roughly 75,000 compounds. About 15 (0.02%) were called active. Inconclusive results (about 3%) are left out. This is one part of a sample in which actives are shown more often than they occur. Values without a mark were called inactive. The call rests on the fitted dose curve; in most records, active means well fitted inhibition curve with a large enough effect in the main read-out, with a control signal flat (not every such curve was filed as active); inconclusive means small, poorly fitted or top-dose-only effect, or a change in a side signal; inactive means flat fitted curve, though single readings scatter.
target: Caspase-7 (Homo sapiens) (UniProt P55210); experiment: qHTS Assay for Allosteric/Competitive Inhibitors of Caspase-7; conditions: recombinant caspase-7, Ac-DEVD-AFC fluorescence rate; series mostly up to 57.5 µM; activity change, negative = inhibition: at the top concentration; on activity change, negative = inhibition: % of control where 0% means no effect
From the text: NIH Molecular Libraries Screening Centers Network [MLSCN]
NIH Chemical Genomics Center [NCGC]
PI Name: Dr. James Wells,
Dr. Enrique Perez-Paya, Dr.Janice Williams, Dr. Dennis Wolan, a person
The caspases (Cysteine Aspartyl Protease) comprise a related family of 14 dimeric proteases that are critical mediators of apoptosis (programmed cell death) and inflammation. The caspases represent an important class of drug targets for stroke, ischemia, cancer and inflammatory diseases. […] One goal of this project was to identify compounds that act as allosteric inhibitors via stabilizing the procaspase form of the enzyme. Previous work in Well's laboratory has shown that such allosteric inhibitors can be identified and these act by binding at the dimer interface of enzyme (Hardy, Lam et al., 2004).
The biochemical assay was configured using purified caspase 7 at a high enzyme concentration to promote formation of the homodimers and thus facilitate the identification of allosteric inhibitors. The overall goal was to identify reversible inhibitors with better drug-like properties than the currently available set of aspartyl-containing peptidomimetics that covalently bind the active site. Caspase 7 was assayed using the profluorescent substrate Ac-DEVD-AFC. After initiation of the assay with substrate the plates were rapidly read using an automated robotic system (Kalypsys, Inc.) to maintain consistent timing. A kinetic mode of detection was used where the initial rate was collected (estimated final product formation was ~10%). Compounds were screened as a concentration-titration series that ranged from 57 uM to 0.7 nM. Below is the protocol used for caspase 7.
NCGC Assay Protocol Summary:
Caspase 7 was prepared in buffer (50 mM HEPES pH 7.5, 50 mM KCl, 200 mM NaCl, 10 mM DTT, 0.1% CHAPS) at a concentration of 66.6 nM and 3 uL was dispensed to all wells using black solid Kalypsys 1536-well plates. 20 nL of DMSO containing compounds was added using a pin-tool (Kalypsys Inc.) to columns 5-48. Then 20 nL of DMSO solution from a control plate was added to columns 1-4. Controls were: Column 1, 16 point titration with each concentration in duplicate (1:1 dilutions in DMSO; final starting concentration was 57 uM) of the caspase 7 inhibitor Ac-DEVD-CHO (Alexis Biochemicals); Column 2, a 16 point titration with each concentration in duplicate of the free AFC fluorophore prepared in DMSO (Alexis Biochemicals), final starting was 40 uM; Column 3 neutral (DMSO only) control; Column 4: DMSO alone, to serve as a negative control (no substrate was added). Then 1 uL of 20 uM the substrate Ac-DEVD-AFC (Alexis Biochemicals) prepared in the same buffer was dispensed to all wells except columns 2 and 4 and the plates were immediately transferred (< 1 min) to the Viewlux. The plates were then exposed using 405 nm excitation/520 nm emission filters for 4 sec and read at 20 sec intervals for 3 min. Final enzyme concentration was 50 nM and the final substrate concentration was 5 uM.
Concentration-response curves were fitted to the data calculated from slope of the linear regression of fluorescent intensity versus time (the rate). The concentration-effect curves were then classified based on curve quality (r2), response magnitude and degree of measured activity. […] Inconclusive compounds had appreciable concentration-dependent effects on both the measured rate and the interpolated basal fluorescence intensity at the start of the reaction but where the basal fluorescent intensity was marginal (e.g. < 10-fold). Inconclusive compounds also encompass highly fluorescent compounds (>100-fold increases in fluorescent intensities values relative to controls) where artificial concentration-dependent decreases in the rate occurred at high compound concentrations due to fluorescent interferences.
Keywords: Caspase 7, proteases, profluorescent, MLSMR, MLSCN, NIH Roadmap, qHTS, NCGC
Potency means the concentration at half of the fitted maximal effect.

Caspase-7 (Homo sapiens), sequence (P55210 24-198 limits assumed): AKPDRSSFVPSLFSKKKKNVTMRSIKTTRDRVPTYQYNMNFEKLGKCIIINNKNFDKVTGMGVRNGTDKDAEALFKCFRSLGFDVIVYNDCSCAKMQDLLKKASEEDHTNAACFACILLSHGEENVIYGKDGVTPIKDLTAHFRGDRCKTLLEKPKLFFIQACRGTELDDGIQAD
Caspase-7 (Homo sapiens), sequence (P55210 207-303 limits assumed): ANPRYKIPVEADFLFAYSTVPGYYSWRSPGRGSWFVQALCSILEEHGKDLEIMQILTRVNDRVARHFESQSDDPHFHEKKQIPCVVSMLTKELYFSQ

SMILES	activity change, negative = inhibition	Potency
CCCc1nc2c(C)cc(-c3nc4ccccc4n3C)cc2n1Cc1ccc(-c2ccccc2C(=O)O)cc1	-5.24%	
Cc1cnc(C(=O)OCC(=O)Nc2ccc(Cl)cc2Cl)cn1	0.963%	
COc1ccccc1C(=O)C(O)c1ccccc1OC (centres undefined)	-0.715%	
CCNC(=O)CCc1nc(-c2ccc(C(C)(C)C)cc2)no1	-1.09%	
Nc1nc2nc(Cl)[nH]c2c(=O)[nH]1	1.16%	
COc1ccc(S(=O)(=O)N(C)CC(=O)Nc2ccc3c(c2)OCCO3)cc1OC	-0.767%	
COC(=O)[C@@H]1C[C@@]2(O)[C@@H](O)[C@@H](O)[C@@H](O)C[C@H]2N1Cc1ccc(C)s1	-1.65%	
CC(C)C(=O)N1CCN(CCN=CC2=C(O)CC(c3ccco3)CC2=O)CC1 (centres undefined)	-3.14%	
O=C(Oc1cc(OC(=O)c2ccccc2)c2c(c1)OC(c1ccc(OC(=O)c3ccccc3)c(OC(=O)c3ccccc3)c1)[C@@H](OC(=O)c1ccccc1)C2)c1ccccc1 (some centres undefined)	1.49%	
COc1cccc(N2CCN(C(=O)C3CCCN(S(=O)(=O)c4cnc[nH]4)C3)CC2)c1 (centres undefined)	1.11%	
CCN(c1ccccc1)S(=O)(=O)c1cccc(C(=O)O)c1	-0.863%	
COC(=O)[C@@H]1C[C@H]2CC[C@H](O)C[C@H]2N1Cc1ccc(N2CCN(C)CC2)cc1	-1.78%	
CC1CCc2c(sc(NC(=O)c3ccc(Cn4cc(Br)cn4)o3)c2C(N)=O)C1 (centres undefined)	-12.6%	
CN(C)CCSS(=O)(=O)O	-1.05% [at 11.5 µM]	
CC(C)C1=CC2=CC[C@@H]3[C@](C)(CO)CCC[C@]3(C)C2CC1 (some centres undefined)	-1.8%	
C=CCC(NCCCO)c1cccc(OC)c1OC (centres undefined)	-1.48%	
CCCCCCCCCc1ccc(OCCOCCOCCOCCOCCOCCOCCOCCOCCO)cc1	-6.3%	
CC1CC[C@@]23CCC4(C)[C@@]5(C)CCC6C(C)(C)C(O)CC[C@@]6(C)C5C=C[C@@]4(OC2=O)C3C1C (some centres undefined)	2.11%	
CC(=O)OC(C(=O)NC1CCCCC1)c1ccccc1 (centres undefined)	0.612%	
COC(=O)[C@@H]1C[C@@]2(O)[C@H](O)[C@H](O)[C@H](O)C[C@H]2N1Cc1ccc(C)s1	-0.351%	
CN1CC(=O)N=C1N	2.7%	
O=C(O)C(O)[C@@](O)(Cc1ccc(O)cc1)C(=O)O (some centres undefined)	0.744%	
CC(=O)c1c(C)n(-c2ccc(N(C)C)cc2)c2ccc(OCC(N)=O)cc12	0.0847%	
OCCCNCc1ccccn1	0.29% [at 11.5 µM]	
O=C(NCc1ccccn1)c1ccc2nc(-c3ccco3)c(-c3ccco3)nc2c1		25.1 µM (active)

SMILES	activity change, negative = inhibition	Potency
CO[C@H]1COC(=O)CCC[C@@H](C)[C@H](OC)COC(=O)[C@@H](C)NC(=O)C/C=C\[C@@H]1C	0.707% [at 11.5 µM]	
Cc1cccc(-c2cc(=O)c3cc(C)ccc3o2)c1	-5.03%	
COc1cccc(OC)c1C(=O)Nc1nnc(C(C)C)s1	0.483%	
C=C(C)C1CC=C(CO)CC1 (centres undefined)	2.74%	
O=C(NCc1ccco1)c1cc(-c2cccnc2)nc2ccc(Cl)cc12	-1.35%	
O=C1OC(C(O)CO)C(O)=C1O (centres undefined)	1.71%	
COc1ccc(N2C(=O)C3CCCN3C2c2cc(OC)c(OC)cc2OC)cc1 (centres undefined)	-1.73%	
Cc1c(NC(=O)Nc2ccccc2Cl)sc(=S)n1C	-4.46%	
O=C1CSC(c2cccc(F)c2)N1c1ccccc1F (centres undefined)	0.368%	
CCOC(=O)C1CCN(C(=O)COc2cc(C)c(Br)c(C)c2)CC1	-3.71%	
N#CCCN1CCN(S(=O)(=O)c2ccc(S(=O)(=O)N3CCCC3)cc2)CC1	0.676%	
CC(C)CN1CCc2nc(-c3ccccc3)c3c(c2C1)COC(C)C3 (centres undefined)	-0.41% [at 11.5 µM]	
Cc1cccc(NC(=O)CSc2nnc(CCCCCNC(=O)OC(C)(C)C)o2)c1C	-0.868%	
COc1c2c(cc3occ(-c4ccc5c(c4)OCO5)c(=O)c13)OC(C)(C)C=C2	-5.41%	
O=C(Nc1cccc(-c2nnc(-c3ccccc3)o2)c1)C1CCCO1 (centres undefined)	-0.105%	
Cc1cccn2c(=O)c3cc(C(=O)NCc4ccccn4)n(C)c3nc12	0.28%	
CC(C)N(CCNC(=O)c1ccc(-n2c(=O)c(=O)[nH]c3ccccc32)cc1)C(C)C	1.72%	
CCOC(=O)C1CCCN(C(=O)c2ccc(CS(=O)(=O)c3ccc(Br)cc3)o2)C1 (centres undefined)	-1.53%	
O=C(O)c1ccc(Cl)c(S(=O)(=O)Nc2ccccc2Cl)c1	-0.369%	
COc1ccc(CC(=O)Nc2nc3n(n2)C(c2ccccc2)CC(=O)N3)cc1OC (centres undefined)	0.956%	
COc1ccc(-c2nc3cnc(OC)nc3n(Cc3ccc(F)cc3)c2=O)cc1	-10.3%	
Cc1ccc(CNC(=O)C2CCCN(S(C)(=O)=O)C2)cc1 (centres undefined)	-4.02%	
Cc1cc(NC(=O)CCC(=O)N(c2cccc(F)c2)C(C(=O)NC2CCCC2)c2ccncc2)no1 (centres undefined)	0.523%	
COc1ccc(CCC(=O)c2c(O)cc(OC3OC(CO)C(O)C(O)C3O[C@@H]3OC(C)C(O)C(O)C3O)cc2O)cc1O (some centres undefined)	0.803%	

From PubChem BioAssay AID889 (National Center for Advancing Translational Sciences (NCATS), 2007)
